Holding throughout (assay): DAPPL (digital affinity profiling via proximity ligation, sequencing); 10 mM Tris-HCl pH 7.5, 50 mM NaCl, 1 mM DTT, 4% glycerol, room temperature, 30 min; GST-TFs on glutathione beads, 16-mer random dsDNA library, 0.1% formaldehyde crosslink after washing; high values mean tight binding
One assay deals with T1, FLI1 (Homo sapiens, UniProt Q01543 1-452).
T1 sequence: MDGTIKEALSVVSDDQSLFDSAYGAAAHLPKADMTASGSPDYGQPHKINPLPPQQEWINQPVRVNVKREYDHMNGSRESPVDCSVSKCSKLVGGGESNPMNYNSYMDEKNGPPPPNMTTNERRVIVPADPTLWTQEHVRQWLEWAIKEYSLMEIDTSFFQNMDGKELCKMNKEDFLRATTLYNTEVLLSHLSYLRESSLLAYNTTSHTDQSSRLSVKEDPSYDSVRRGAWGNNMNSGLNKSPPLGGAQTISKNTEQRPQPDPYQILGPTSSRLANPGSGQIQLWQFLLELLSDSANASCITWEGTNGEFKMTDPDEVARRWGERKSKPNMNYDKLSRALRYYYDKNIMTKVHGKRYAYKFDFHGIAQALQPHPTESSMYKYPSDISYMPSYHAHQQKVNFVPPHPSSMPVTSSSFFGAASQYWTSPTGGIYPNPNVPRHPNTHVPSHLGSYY
The settings on record: protein: recombinant; tags: N-terminal GST; dsDNA, one strand shown. An outline of the steps: (§1)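 After expression in yeast as GST fusions, human transcription factors were bound to glutathione beads, DNA-barcoded and mixed with a tag-only sample. The pools were incubated with 200 nmole of a 16-mer random double-stranded DNA library in Tris/NaCl/DTT/glycerol buffer (30 min, room temperature), washed and crosslinked with 0.1% formaldehyde. Proximity ligation with BsaI/T4 ligase ran for 1 h at 37 °C, before PCR amplification and sequencing on an Illumina NextSeq500. Binding signal is a hexamer's read frequency for a factor divided by its frequency for the tag-only sample.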

Another assay has as its target T2, ELK1 (Homo sapiens, UniProt P19419 1-428).
T2 sequence: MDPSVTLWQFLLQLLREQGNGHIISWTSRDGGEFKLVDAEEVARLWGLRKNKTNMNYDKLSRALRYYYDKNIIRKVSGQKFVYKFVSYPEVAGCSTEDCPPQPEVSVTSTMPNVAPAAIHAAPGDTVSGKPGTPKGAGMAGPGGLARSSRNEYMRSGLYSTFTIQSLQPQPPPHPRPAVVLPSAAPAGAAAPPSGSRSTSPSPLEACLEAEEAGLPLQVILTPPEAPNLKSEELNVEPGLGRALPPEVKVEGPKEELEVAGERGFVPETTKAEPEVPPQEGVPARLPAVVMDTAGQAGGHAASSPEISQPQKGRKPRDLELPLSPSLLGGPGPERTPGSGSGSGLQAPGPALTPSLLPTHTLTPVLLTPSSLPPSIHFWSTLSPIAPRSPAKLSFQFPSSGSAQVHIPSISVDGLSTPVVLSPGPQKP
The note with it: protein: recombinant; tags: N-terminal GST; dsDNA, one strand shown. An outline of the steps: as §1

The target in another assay is T3, GABPA (Homo sapiens, UniProt Q06546 1-454).
T3 sequence: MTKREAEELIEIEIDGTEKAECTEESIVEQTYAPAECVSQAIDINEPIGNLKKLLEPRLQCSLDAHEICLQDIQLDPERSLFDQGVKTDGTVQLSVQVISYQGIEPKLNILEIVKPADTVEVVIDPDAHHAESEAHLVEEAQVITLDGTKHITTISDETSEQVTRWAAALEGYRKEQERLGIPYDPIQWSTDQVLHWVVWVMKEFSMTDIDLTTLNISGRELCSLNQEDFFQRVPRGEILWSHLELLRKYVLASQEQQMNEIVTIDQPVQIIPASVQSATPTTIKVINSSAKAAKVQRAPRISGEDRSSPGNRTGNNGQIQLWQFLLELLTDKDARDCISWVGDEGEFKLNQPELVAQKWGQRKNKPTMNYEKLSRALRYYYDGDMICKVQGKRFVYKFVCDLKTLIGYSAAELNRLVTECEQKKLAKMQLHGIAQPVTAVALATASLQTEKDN
The note with it: protein: recombinant; tags: N-terminal GST; dsDNA, one strand shown. An outline of the steps:
as §1

Another assay deals with T4, ERG (Homo sapiens, UniProt P11308 1-479).
T4 sequence: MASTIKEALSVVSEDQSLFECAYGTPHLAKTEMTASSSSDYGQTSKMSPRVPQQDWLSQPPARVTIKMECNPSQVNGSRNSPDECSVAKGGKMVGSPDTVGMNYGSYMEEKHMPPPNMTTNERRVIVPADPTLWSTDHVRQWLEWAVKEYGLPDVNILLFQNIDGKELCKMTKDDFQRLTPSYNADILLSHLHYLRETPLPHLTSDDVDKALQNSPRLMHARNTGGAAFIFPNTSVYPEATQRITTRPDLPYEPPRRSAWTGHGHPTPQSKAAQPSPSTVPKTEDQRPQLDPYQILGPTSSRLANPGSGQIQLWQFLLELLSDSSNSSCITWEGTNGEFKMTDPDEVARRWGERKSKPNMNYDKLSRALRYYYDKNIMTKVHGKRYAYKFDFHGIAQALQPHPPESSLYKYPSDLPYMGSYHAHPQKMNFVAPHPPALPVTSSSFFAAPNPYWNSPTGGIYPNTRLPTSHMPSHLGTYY
The settings on record: protein: recombinant; tags: N-terminal GST; dsDNA, one strand shown. An outline of the steps: as §1

For the next assay, the target named is ELF1 (Homo sapiens, UniProt P32519 1-619). The note with it: protein: recombinant; tags: N-terminal GST; dsDNA, one strand shown. An outline of the steps:
as §1

In a further assay the target is T5, EHF (Homo sapiens, UniProt Q9NZC4 1-300).
T5 sequence: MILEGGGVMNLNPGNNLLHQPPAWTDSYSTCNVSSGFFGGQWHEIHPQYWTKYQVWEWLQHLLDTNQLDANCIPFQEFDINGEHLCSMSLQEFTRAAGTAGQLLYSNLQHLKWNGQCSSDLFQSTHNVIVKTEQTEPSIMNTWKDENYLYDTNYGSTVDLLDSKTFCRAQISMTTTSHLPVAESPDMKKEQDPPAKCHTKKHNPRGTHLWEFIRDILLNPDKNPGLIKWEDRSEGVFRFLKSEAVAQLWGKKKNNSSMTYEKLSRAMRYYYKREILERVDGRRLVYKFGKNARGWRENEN
The settings on record: protein: recombinant; tags: N-terminal GST; dsDNA, one strand shown. In a few lines:
as §1

Another assay addresses SPI1 (Homo sapiens, UniProt P17947 1-270). The note with it: protein: recombinant; tags: N-terminal GST; dsDNA, one strand shown. An outline of the steps:
as §1

Another assay addresses SPIB (Homo sapiens, UniProt Q01892 1-262). The note with it: protein: recombinant; tags: N-terminal GST; dsDNA, one strand shown. In a few lines: as §1
The next assay deals with T6, ELK3 (Homo sapiens, UniProt P41970 1-407).
T6 sequence: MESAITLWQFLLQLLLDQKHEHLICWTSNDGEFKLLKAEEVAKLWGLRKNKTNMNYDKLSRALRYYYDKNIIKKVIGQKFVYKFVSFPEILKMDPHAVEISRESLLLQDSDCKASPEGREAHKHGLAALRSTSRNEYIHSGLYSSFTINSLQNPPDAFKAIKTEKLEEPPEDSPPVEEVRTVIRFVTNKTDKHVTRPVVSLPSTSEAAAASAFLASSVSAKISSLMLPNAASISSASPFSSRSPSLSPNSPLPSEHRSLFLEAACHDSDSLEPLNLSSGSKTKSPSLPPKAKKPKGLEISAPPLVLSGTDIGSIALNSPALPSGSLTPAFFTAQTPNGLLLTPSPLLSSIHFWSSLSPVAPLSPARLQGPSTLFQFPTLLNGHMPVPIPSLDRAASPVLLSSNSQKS
The settings on record: protein: recombinant; tags: N-terminal GST; dsDNA, one strand shown. An outline of the steps: as §1

In a further assay the target is T7, FEV (Homo sapiens, UniProt Q99581 1-238).
T7 sequence: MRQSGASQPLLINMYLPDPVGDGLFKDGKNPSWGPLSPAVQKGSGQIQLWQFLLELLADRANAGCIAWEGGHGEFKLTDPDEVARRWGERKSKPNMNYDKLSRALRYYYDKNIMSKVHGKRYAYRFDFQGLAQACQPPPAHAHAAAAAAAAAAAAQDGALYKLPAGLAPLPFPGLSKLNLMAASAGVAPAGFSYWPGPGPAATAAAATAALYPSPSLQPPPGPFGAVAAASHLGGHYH
The note with it: protein: recombinant; tags: N-terminal GST; dsDNA, one strand shown. In a few lines:
as §1

The next assay concerns the target ETV5 (Homo sapiens, UniProt P41161 1-510). The settings on record: protein: recombinant; tags: N-terminal GST; dsDNA, one strand shown. In a few lines:
as §1

In a further assay the target is HSF1 (Homo sapiens, UniProt Q00613 1-529). The settings on record: protein: recombinant; tags: N-terminal GST; chain copies: 3; dsDNA, one strand shown. An outline of the steps: as §1
Sequence of HSF1 (Q00613 whole entry): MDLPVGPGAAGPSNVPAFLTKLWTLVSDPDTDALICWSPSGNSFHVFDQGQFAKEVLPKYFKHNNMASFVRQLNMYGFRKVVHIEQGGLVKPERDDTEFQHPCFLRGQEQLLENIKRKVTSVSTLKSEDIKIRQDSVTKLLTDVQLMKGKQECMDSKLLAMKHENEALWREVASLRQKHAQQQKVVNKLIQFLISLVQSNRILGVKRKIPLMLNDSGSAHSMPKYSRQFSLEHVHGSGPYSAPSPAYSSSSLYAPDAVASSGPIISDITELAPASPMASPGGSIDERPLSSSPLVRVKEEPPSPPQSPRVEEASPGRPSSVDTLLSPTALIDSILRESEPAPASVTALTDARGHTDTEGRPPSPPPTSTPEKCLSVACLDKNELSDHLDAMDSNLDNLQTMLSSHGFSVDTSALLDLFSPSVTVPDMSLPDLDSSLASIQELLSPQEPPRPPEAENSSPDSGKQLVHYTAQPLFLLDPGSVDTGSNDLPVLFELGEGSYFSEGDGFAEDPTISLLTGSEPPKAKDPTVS
For a further assay, the target named is T8, SPIC (Homo sapiens, UniProt Q8N5J4 1-248).
T8 sequence: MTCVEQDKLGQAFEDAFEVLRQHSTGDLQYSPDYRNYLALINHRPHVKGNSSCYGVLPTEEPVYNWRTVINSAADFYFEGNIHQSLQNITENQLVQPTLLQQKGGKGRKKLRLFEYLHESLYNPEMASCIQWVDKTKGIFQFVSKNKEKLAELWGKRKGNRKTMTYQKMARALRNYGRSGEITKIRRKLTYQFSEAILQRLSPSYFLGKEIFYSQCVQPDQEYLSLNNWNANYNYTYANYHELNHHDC
The note with it: protein: recombinant; tags: N-terminal GST; dsDNA, one strand shown. In a few lines: as §1

The target in the next assay is ELF4 (Homo sapiens, UniProt Q99607 1-663). The settings on record: protein: recombinant; tags: N-terminal GST; dsDNA, one strand shown. An outline of the steps: as §1
Sequence of ELF4 (Q99607 whole entry): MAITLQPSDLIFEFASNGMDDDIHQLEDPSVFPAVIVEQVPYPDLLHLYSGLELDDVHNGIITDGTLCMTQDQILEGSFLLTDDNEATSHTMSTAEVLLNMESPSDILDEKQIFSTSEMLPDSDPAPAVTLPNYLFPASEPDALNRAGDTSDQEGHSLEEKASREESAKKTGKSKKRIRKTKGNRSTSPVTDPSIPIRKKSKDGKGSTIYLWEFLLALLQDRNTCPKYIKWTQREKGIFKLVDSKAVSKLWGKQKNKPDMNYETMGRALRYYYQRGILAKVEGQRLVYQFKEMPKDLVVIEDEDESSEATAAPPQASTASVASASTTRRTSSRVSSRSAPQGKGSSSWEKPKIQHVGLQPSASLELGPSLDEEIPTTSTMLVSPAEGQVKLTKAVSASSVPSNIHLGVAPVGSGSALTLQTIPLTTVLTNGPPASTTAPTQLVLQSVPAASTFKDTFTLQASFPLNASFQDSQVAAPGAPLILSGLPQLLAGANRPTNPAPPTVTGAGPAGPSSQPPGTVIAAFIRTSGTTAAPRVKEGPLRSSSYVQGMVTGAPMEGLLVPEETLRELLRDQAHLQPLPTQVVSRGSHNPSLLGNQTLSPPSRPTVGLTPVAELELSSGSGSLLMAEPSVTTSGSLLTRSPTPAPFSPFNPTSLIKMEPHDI
In the next assay the target is T9, ELK4 (Homo sapiens, UniProt P28324-2 1-405).
T9 sequence: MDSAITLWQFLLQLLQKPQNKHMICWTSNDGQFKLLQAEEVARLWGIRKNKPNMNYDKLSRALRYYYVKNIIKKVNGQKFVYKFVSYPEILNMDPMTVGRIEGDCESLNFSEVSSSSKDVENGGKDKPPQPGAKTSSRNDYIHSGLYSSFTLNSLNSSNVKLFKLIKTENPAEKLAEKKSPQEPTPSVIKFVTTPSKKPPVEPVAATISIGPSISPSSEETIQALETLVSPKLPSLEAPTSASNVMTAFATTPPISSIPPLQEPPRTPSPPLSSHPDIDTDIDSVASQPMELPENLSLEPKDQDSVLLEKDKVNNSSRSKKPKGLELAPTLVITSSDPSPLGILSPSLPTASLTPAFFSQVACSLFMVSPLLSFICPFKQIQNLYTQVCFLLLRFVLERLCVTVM
The settings on record: protein: recombinant; tags: N-terminal GST; dsDNA, one strand shown. In a few lines: as §1

A further assay concerns the target T10, ETV2 (Homo sapiens, UniProt O00321 1-342).
T10 sequence: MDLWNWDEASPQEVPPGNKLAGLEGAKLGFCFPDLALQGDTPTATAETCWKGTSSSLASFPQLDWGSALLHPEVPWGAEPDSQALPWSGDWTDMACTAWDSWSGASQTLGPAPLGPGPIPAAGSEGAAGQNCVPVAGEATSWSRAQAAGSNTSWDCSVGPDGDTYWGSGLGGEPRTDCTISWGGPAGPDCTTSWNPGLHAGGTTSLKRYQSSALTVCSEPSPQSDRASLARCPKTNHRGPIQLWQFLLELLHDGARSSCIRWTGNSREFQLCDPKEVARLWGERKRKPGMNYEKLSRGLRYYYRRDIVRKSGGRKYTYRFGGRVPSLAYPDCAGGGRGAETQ
The note with it: protein: recombinant; tags: N-terminal GST; dsDNA, one strand shown. In a few lines: as §1

For the next assay, the target named is T11, ELF3 (Homo sapiens, UniProt P78545 1-371).
T11 sequence: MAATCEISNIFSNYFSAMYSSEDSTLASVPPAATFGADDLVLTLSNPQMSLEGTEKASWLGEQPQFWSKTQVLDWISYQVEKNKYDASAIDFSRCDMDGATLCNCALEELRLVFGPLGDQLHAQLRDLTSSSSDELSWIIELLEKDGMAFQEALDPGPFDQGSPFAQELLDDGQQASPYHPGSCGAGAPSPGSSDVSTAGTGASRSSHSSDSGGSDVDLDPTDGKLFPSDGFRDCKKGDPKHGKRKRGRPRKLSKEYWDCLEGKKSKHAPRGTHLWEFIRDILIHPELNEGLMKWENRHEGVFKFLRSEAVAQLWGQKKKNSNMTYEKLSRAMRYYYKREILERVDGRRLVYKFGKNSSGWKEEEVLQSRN
The settings on record: protein: recombinant; tags: N-terminal GST; dsDNA, one strand shown. In a few lines: as §1

For another assay, the target named is ETV1 (Homo sapiens, UniProt P50549 1-477). The note with it: protein: recombinant; tags: N-terminal GST; dsDNA, one strand shown. An outline of the steps:
as §1

Sequence of ELF1 (P32519 whole entry): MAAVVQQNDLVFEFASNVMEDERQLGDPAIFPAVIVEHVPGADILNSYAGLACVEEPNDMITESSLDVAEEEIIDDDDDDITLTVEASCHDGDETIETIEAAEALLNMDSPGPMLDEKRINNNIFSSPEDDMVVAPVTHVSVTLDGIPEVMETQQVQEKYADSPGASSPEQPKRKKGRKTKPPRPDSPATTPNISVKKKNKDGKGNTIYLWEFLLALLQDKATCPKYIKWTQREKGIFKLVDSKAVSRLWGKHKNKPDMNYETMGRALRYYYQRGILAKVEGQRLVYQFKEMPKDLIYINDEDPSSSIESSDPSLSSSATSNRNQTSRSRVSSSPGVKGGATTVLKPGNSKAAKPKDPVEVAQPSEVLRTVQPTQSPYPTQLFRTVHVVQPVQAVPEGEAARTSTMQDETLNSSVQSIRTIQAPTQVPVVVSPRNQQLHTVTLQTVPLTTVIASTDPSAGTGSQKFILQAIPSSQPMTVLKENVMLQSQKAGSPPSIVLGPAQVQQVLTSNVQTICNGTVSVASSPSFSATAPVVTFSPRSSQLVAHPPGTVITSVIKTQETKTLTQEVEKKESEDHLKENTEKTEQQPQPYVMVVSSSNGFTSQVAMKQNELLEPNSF
Sequence of ETV1 (P50549 whole entry): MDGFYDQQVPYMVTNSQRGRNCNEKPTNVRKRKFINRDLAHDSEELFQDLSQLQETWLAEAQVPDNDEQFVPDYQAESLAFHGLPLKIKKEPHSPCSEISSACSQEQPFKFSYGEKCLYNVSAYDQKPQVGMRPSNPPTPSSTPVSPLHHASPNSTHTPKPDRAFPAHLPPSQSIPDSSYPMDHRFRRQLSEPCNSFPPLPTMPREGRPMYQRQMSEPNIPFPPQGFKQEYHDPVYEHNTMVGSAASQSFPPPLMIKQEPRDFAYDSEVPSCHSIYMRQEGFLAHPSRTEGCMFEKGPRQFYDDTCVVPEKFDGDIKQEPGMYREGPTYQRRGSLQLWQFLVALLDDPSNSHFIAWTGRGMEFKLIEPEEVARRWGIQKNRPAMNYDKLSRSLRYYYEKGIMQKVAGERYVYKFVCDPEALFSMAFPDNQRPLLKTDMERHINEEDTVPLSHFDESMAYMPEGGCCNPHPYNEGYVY
Sequence of ETV5 (P41161 whole entry): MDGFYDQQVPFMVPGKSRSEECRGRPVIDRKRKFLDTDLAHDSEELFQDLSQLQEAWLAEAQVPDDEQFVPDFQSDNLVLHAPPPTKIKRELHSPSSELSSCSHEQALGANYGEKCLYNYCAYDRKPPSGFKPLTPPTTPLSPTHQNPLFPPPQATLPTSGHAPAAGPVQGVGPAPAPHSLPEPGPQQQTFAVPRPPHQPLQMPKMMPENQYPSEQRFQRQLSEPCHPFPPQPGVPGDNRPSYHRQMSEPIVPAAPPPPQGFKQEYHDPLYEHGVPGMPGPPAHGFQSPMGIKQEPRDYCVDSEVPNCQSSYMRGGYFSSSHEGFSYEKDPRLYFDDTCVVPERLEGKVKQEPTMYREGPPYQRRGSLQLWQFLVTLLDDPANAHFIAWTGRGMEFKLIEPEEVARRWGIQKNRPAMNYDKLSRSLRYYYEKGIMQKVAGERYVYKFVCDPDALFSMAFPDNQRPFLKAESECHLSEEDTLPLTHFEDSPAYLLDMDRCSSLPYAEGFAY
Sequence of SPIB (Q01892 whole entry): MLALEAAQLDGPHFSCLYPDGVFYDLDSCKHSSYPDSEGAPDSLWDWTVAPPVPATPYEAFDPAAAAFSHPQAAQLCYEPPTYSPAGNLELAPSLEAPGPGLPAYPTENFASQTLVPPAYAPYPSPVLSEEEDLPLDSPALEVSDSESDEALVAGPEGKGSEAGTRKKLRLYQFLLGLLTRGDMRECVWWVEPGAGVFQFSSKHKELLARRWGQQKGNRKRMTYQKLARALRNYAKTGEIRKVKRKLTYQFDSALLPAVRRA

On to GTTCCC, for which the binding signal in the assay with FLI1 is 1.36 fold enrichment (6-mer frequency, TF over GST control); in the assay with ELK1, 1.27 fold enrichment (6-mer frequency, TF over GST control); in the assay with GABPA, 1.33 fold enrichment (6-mer frequency, TF over GST control); with ERG, 1.25 fold enrichment (6-mer frequency, TF over GST control); in the assay with ELF1, 1.28 fold enrichment (6-mer frequency, TF over GST control); with EHF, 1.28 fold enrichment (6-mer frequency, TF over GST control). For the same sequence, the binding signal with SPI1 is 1.71 fold enrichment (6-mer frequency, TF over GST control); in the assay with SPIB it was 1.37 fold enrichment (6-mer frequency, TF over GST control); with ELK3, 1.23 fold enrichment (6-mer frequency, TF over GST control); with FEV, 1.27 fold enrichment (6-mer frequency, TF over GST control); with ETV5, 1.22 fold enrichment (6-mer frequency, TF over GST control); in the assay with HSF1 it was 1.26 fold enrichment (6-mer frequency, TF over GST control). Also, the binding signal with SPIC was 1.38 fold enrichment (6-mer frequency, TF over GST control); with ELF4, 1.36 fold enrichment (6-mer frequency, TF over GST control); in the assay with ELK4 it was 1.19 fold enrichment (6-mer frequency, TF over GST control); with ETV2, 1.12 fold enrichment (6-mer frequency, TF over GST control); in the assay with ELF3, 1.23 fold enrichment (6-mer frequency, TF over GST control); in the assay with ETV1, 1.39 fold enrichment (6-mer frequency, TF over GST control).

(Values after article PMC7862700, “An all-to-all approach to the identification of sequence-specific readers for epigenetic DNA modifications on cytosine”.)
